In PubChem BioAssay AID1347426 (Functional Genomics Laboratory (NCATS/FGL), 2020):
About 1,400 (4.5%) of roughly 31,000 sequences were called active. Many of the other results were omitted from the sample, so actives are more common in it than they were. Values without a mark were called inactive.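 The calls were made as follows: active = median seed-adjusted z-score above 1 or below -1; inactive = the rest.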

Assay: Novel Modifiers of Survival Motor Neuron (SMN) Protein: Gene Identification via Genome-wide siRNA Screen;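 also: luminescence tracks full-length SMN protein made from the SMN2 reporter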
Details: HEK293T SMN2-luciferase reporter, siRNA knockdown, 72 h; actives lie on both sides
Method in brief: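 Steps: spot 1 pmol siRNA, add Lipofectamine RNAiMax in serum-free DMEM, seed HEK293T SMN2–luciferase reporter cells; incubate 72 h at 37 °C; add ONE-Glo; normalize luminescence to control siRNA, log10, MAD. Candidates: |MAD| > 1.0.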

In order of falling median seed-adjusted z-score:
1. GCAGCUUCACCUAUCCGAUTT against KLF4  0.883
2. GCCUGACUGUAACACCCAATT against TXN2  0.87
3. AAGACUCACUUGUUCAACATT against ZNF772  0.817
4. GGACAAAUUUUGGAGAGAATT against COG2  0.791
5. GCUACAUCGAGGACCUUAATT against SERPINB1  0.734
6. CGUGCGGACAAUAAGCAAATT against MYO1C  0.566
7. CAACGGUAAUUAUCAGUCATT against FABP7  0.562
8. AGGCCGCUGUGGACAUCAATT against CASKIN1  0.555
9. CCUUCAUAGUCAACAGCAATT against MGC16703  0.55
10. AGAUGUACAACGACCCAAATT against AGBL4  0.487
11. CCAACAGGAGAGUACGUGATT against STRADA  0.415
12. CGGGUACAAGGAUUGGUUUTT against ROM1  0.41
13. CCAUUAUUGACUCACCCUATT against CSTF2T  0.387
14. UGGACAUUCUUGCACCCAATT against CHTF18  0.371
15. GGAGAUAAGAGAUCAUAUUTT against OXNAD1  0.36
16. CAAUCGUCCAAUGAUCUUATT against PCDHB1  0.342
17. CUUGAUGACUCUAAACCUATT against RUNX2  0.335
18. GAUUCUACUGUCUUACUAATT against HIATL1  0.327
19. CCAUCUACAUCAGAGUCCATT against BTN1A1  0.291
20. CUCCCAUGAUGGCAUCUUATT against HSPB2  0.247
21. GCUCCAAAUGGAGAGUGUATT against PRKCDBP  0.244
22. GAGGUUUUAUAUAACCGAUTT against SMC6  0.227
23. GCAUGUUAUCGAAGGGUUUTT against PHC2  0.177
24. UCAAUACUGUGGGUUCUUATT against FBLN2  0.176
25. GGCUUAUGGAGAUAUGAAUTT against PPFIA2  0.176
26. GCACGACGACAAUAUCAUUTT against PEX3  0.142
27. CAACUUCACUCAGAACCCATT against MARCO  0.137
28. CAGUCUUUAUGCAAUGGAATT against TYR  0.131
29. GAGCCGCUGGUGUAUCUUUTT against TLR4  0.113
30. UCGUCUUUGUCACCCGAAATT against CCL5  0.11
31. GCCUACUUCAUUCAUCAUATT against KSR1  0.0873
32. CAUGAGAUACGAUACACUATT against TRMT6  0.069
33. GGAACAGCACAGAACAGCATT against ARID5A  0.0642
34. CAUUAGUACUUCGAUCUAUTT against PHCA  0.0568
35. AGGUCAGGGUUACAGCUUUTT against MPP2  0.0496
36. ACAACGUGGUGAGAUGCAATT against LOXL1  0.0435
37. CCGUCAAGGUGUAUUUUGATT against PPIB  0.038
38. CCAUUGAAGCUUGAGAGAATT against ZNF286A  0.0368
39. CCACGUUCACCAAGAUCUUTT against RBM38  0.0358
40. GAAGGAUCUCAAACUCGAATT against NECAB1  0.0268
41. GGCUUAACAUUGAACGAAUTT against CRY2  0.0209
42. CCACCGACGACAAUCUGUATT against ATP4A  0
43. GGUCAUUAAUUUACAUGAATT against STK17A  0
44. CAAUAUUAGUUGCUGUAUATT against PPAP2A  0
45. GUUGAGGUCUGGUAACAGATT against TMED1  0
46. CCACUCUCAUUGUGACUGATT against DDX54  0
47. GGAUUAUGAAGAAUGGAAATT against ORC6L  0
48. CCCUUUUCGUGGUCUAUGATT against LCMT2  -0.0205
49. GGCAGAGCCUGACCACUUUTT against LOC100137047-PLA2G4B  -0.022
50. GCAUCAUUGAAGGACUAGATT against HEY1  -0.023
51. GGCAAGAUCUGUACCGUGATT against HPN  -0.0237
52. GCAUAACUUGAAUAGUACATT against AKAP11  -0.0405
53. GCCUCGCUGUGAUCUGAUUTT against CACNG6  -0.0499
54. CGAGUACCGGGUCAAGAUATT against PLXND1  -0.064
55. GUGGUUUCUUGAUCUGAAATT against HSDL2  -0.0717
56. GGCCUUCGUGUACAUCAAUTT against SUV39H1  -0.0775
57. GAGACCCUCUGGUUAUAGATT against FKBP11  -0.085
58. CCGUAAACAUAUGACUAAATT against ZBTB11  -0.105
59. GGCUAACUCGAUUUAAGCATT against TIGD2  -0.13
60. UGCUCUACUUCUUAAGUGATT against STARD8  -0.135
61. CCCUGGUAGUCAAAAACGATT against PHKB  -0.142
62. GACUUUGACAAAGCGAUUATT against SPTAN1  -0.233
63. CAUCCAUGGUUAAGUCAUATT against PTK6  -0.295
64. CGGUUGUUAUGACAAUGGATT against FN1  -0.312
65. CGCCAUCUGUGUAACUUCATT against CARD9  -0.325
66. AGUUUGUGAUAUCAUGAGATT against FRMPD2  -0.329
67. UCAUGAACAUUGUCAAUGATT against ADAMTS2  -0.338
68. GGAAAGGUCUAGAUCAGGATT against SEL1L2  -0.342
69. CGGUGACCAUAGUACAACATT against FOXK2  -0.348
70. CCUAUGAUAUGGUUCCAGATT against COX5A  -0.348
71. GCUCAGAUAAAGUACAGAATT against GGCX  -0.362
72. CUACCGUGCAAGUUCAUUATT against CD3D  -0.403
73. GGUAUACAAGGAAAGGUUATT against EIF4E  -0.404
74. GGAGUUUGUUUGCAAGUAUTT against RREB1  -0.414
75. GAUGCUACUUUAGAAUUAATT against GNPDA2  -0.422
76. GGUACCUGCUGAUUCAGAATT against SLC2A5  -0.429
77. GGUGAUUCAAGAUGCCCAATT against PXMP2  -0.444
78. GCUCCUCGUUUGUAGAAGATT against SLIT3  -0.453
79. CCUCGACCCUGUUUCUUAUTT against ARL4D  -0.523
80. AGAUUUAUCUUGAAGCUGATT against ARL4D  -0.523
81. GCAUCGCUGUUACCCAUCUTT against CCRN4L  -0.572
82. CUAUGCCCGUGGUCACUAUTT against TUBA4A  -0.594
83. CAGCAGUACCGACAGAAGATT against ATAD3B  -0.624
84. GACCUUCCACAGUACAUCATT against MAST3  -0.642
85. GGAGCGAGCUGGUGCAUAATT against SH3BP5  -0.707
86. CCUCAUGACUUCGCAAAUATT against COPB1  -0.839
87. GCCCGACUCUCUAAUGGAATT against PRKD3  -0.906
88. GGACCAUAACUCUUACGUATT against RBM26  -0.967

With CCAUCGAUGUCUCUGCUAUTT against ABCA1 the median seed-adjusted z-score was -1.27 (active).
With GCACCUCUACAGGAACUUUTT against TSC2 the median seed-adjusted z-score was 1.11 (active).
In the case of CGAUGUCUAGAGAACAGCATT against LAMB1, the median seed-adjusted z-score is reported as 1.07 (active).
In the case of GAGCGCCUCUAGAAUGUAATT against HMX1, the median seed-adjusted z-score is reported as 1.3 (active).
With CCAUUGUCUUCCACCGAAATT against RAN the median seed-adjusted z-score was -3.09 (active).
For GCGAUAUUAUCAUACUGGATT against ZNF470, the median seed-adjusted z-score was -1.26 (active).
In the case of CCAUAUAAGUUUACGUUUATT against TM9SF2, the median seed-adjusted z-score is reported as 1.09 (active).
For GGAACUCUUUGCUGAAUUUTT against THOC4, the median seed-adjusted z-score was -1.54 (active).
For CGAAGACUGUCUGAGACAATT against GPR52, the median seed-adjusted z-score was -1.17 (active).
In the case of GAGGCUUCAUUUUAGAAGATT against XPA, the median seed-adjusted z-score is reported as 2.03 (active).
With GAUCUUCGGUGAAUCAGAATT against MRC2 the median seed-adjusted z-score was -1.34 (active).
In the case of GGGACAAGUUCGUCAUCUUTT against CRYAA, the median seed-adjusted z-score is reported as -1.03 (active).
For UGCUGACCUCGUUACCUUUTT against UCP3, the median seed-adjusted z-score was 1.23 (active).
For GCAUGGUAUUGGAAUAACUTT against CHEK1, the median seed-adjusted z-score was -5.1 (active).
For GAGUCAUAGUUGCAGCUGATT against PSMB5, the median seed-adjusted z-score was -1.37 (active).
With UCACUGUGCUACAUCAUCATT against MYL7 the median seed-adjusted z-score was -1.21 (active).
For CCAUUUGACUUUAUGGAGATT against RRM2, the median seed-adjusted z-score was -3.84 (active).
For CCAGGACAUUCGAAAGCGATT against TRAF4, the median seed-adjusted z-score was -1.16 (active).
In the case of CGCACACGUAGAGACCUUATT against PNN, the median seed-adjusted z-score is reported as 1.29 (active).
For GCUGUGAACUGACUCUGCATT against UROD, the median seed-adjusted z-score was 1.11 (active).
